# Reference: PubChem BioAssay (NCATS)
# Several values for one entry are separate records, joined by “and”; a condition that tells them apart may be missing. Equal entries are not always repeated. Unmarked numbers belong to inactive results. Inconclusive results are not listed. Activity calls are given as the source filed them. Unless noted, calls follow the shape of the dose curve; as a rule, active = well fitted curve in the direction sought with a large enough effect; inconclusive = small, poorly fitted or top-dose-only effect, or another doubt; inactive = no such curve, though single readings can be large; an effect the other way counts as inactive or inconclusive.
# Tests used:
# [1] = tested on: Tov-21-G; assay: Primary qHTS to identify gynecologic anti-cancer compounds using libraries of approved drugs and bioactive compounds (AID 1345084); conditions: Gynecologic cancer cell panel viability, ATPlite luminescence, 48 h; series mostly up to 57.5 µM; also: nearly all actives have a fitted effect of over 55% in size; also: potency is read from the fitted curve at half-maximal effect
# Method in brief: (§1)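 Cytotoxicity screen measuring ATP content by luciferase luminescence. Each compound is applied at five concentrations for 48 h at 37 C with 5% CO2.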
# [2] = tested on: Tov112D; assay: as above; conditions: Gynecologic cancer cell panel viability, ATPlite luminescence, 48 h; series mostly up to 57.5 µM
# Method in brief: as §1
# [3] = Drug repurposing screens with cells derived from glioblastoma tumor samples (AID 1345199); conditions: GBM patient neurospheres viability, ATP luminescence, 48 h; also: nearly all actives have a fitted effect of over 40% in size; also: potency is read from the fitted curve at half-maximal effect; as to activity, negative = cell killing: % is scaled to controls: 0 for no effect and ±100 for the full control effect
# Method in brief: (§2)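 Primary testing used CD133+ neurospheres from four GBM patients, seven concentrations, 48 h exposure and ATP-based viability; confirmation added three slower-growing patient lines.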
# [4] = biological target: Nuclear receptor subfamily 1 group I member 2 (Rattus norvegicus) (UniProt Q9R1A7); assay: qHTS assay for small molecule activators of the rat pregnane X receptor (rPXR) signaling pathway (AID 651751; call rule not given here; also: 0% is about no effect); conditions: rPXR reporter cells, luciferase (One-Glo), 24 h
# [5] = qHTS assay for small molecule activators of the human pregnane X receptor (PXR) signaling pathway (AID 720659; call rule not given here; also: 0% is about no effect)
# [6] = tested on: astro; assay: Drug repurposing screens with cells derived from glioblastoma tumor samples (AID 1345199); conditions: viability, ATP luminescence, 48 h; series mostly up to 45.9 µM; also: nearly all actives have a fitted effect of over 40% in size; also: potency is read from the fitted curve at half-maximal effect; as to activity, negative = cell killing: % is scaled to controls: 0 for no effect and ±100 for the full control effect
# Method in brief: as §2
# [7] = qHTS assay to identify inhibitors of the type 1 interferon - major histocompatibility complex class I in skeletal muscle: Counter screen cell viability and HiBit confirmation (AID 1347412); conditions: iHSKM muscle cells + IFN-b, HiBiT or CellTiter-Glo, 24 h; also: potency is read from the fitted curve at half-maximal effect; nearly all actives have a fitted effect of over 60% in size
# Method in brief: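 CRISPR HLA-B*08:01-HiBit immortalized human myoblasts (C25cl48) stimulated with 4 ng/ml IFN-beta and compounds (12-point 1:3, top 46 uM final) for 24 h at 37 C. Duplicate plates read by HiBit lytic luminescence or CellTiter Glo ATP.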
# [8] = at 45.9 µM (top of the series), tumour line B
# [9] = at 45.9 µM (top of the series), tumour line D
# [10] = at 46.1 µM (top of the series), tumour line C
# [11] = at 20 µM (top of the series), tumour line C
# [12] = at 21.2 µM (top of the series), tumour line B
# [13] = at 21.2 µM (top of the series), tumour line D
# [14] = at 91.6 µM (top of the series), tumour line B
# Nuclear receptor subfamily 1 group I member 2 (Rattus norvegicus), sequence (Q9R1A7 whole entry, looked up): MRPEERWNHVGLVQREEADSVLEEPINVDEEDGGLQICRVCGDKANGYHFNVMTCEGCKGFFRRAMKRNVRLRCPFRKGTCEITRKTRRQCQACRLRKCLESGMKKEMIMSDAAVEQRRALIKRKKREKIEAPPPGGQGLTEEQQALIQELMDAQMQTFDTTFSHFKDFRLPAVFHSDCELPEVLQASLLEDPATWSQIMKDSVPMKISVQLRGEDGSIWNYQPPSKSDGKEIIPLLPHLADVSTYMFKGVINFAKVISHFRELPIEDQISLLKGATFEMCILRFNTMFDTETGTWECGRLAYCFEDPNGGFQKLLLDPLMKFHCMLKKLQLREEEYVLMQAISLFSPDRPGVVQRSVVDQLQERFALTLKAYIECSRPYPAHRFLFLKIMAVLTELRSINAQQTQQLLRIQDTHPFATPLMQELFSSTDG
smiles,measurement,setting,value
COc1cc(/C=C/C(=O)N2CCN(CC(=O)N3CCCC3)CC2)cc(OC)c1OC,Potency,[1],inactive
same,Potency,[2],inactive
same,"activity, negative = cell killing",[3]; [8],-11%
same,"activity, negative = cell killing",[3]; [9],-1.45%
same,"activity, negative = cell killing","[3]; at 46 µM (top of the series), tumour line A",-40.7%
same,"activity, negative = cell killing",[3]; [10],-18.6%
Nc1ccc(O)c([N+](=O)[O-])c1,Potency,[1],inactive
same,Potency,[2],inactive
same,max response,[4],-2.38% and -0.765%
same,outcome,[5],inactive
CC(C(=O)O)c1ccc(C(=O)c2ccccc2)s1 (centres undefined),Potency,[1],inactive
same,Potency,[2],inactive
same,"activity, negative = cell killing",[3]; [11],-11.8%
same,"activity, negative = cell killing",[3]; [12],-9.92%
same,"activity, negative = cell killing",[3]; [13],4.8%
same,Potency,[6],inactive
CCCSc1ccc2nc(NC(=O)OC)[nH]c2c1,Potency,[1],2 µM (active)
same,Potency,[2],1.12 µM (active)
same,Potency,[6],0.501 µM (active)
NCCO,Potency,[1],inactive
same,Potency,[2],inactive
same,"activity, negative = cell killing",[3]; [14],-4.71%
same,"activity, negative = cell killing","[3]; at 91.6 µM (top of the series), tumour line D",-21.3%
same,"activity, negative = cell killing","[3]; at 99.2 µM (top of the series), tumour line C",-29.9%
same,Potency,[6],inactive
same,max response,[4],-4.55%
same,outcome,[5],inactive
O=c1[nH]c2ccccc2n1CCCN1CCN(C(c2ccccc2)c2ccccc2)CC1,Potency,[2],inactive
CC1(C)S[C@@H]2[C@H](NC(=O)[C@H](N)c3ccccc3)C(=O)N2[C@H]1C(=O)O,Potency,[1],inactive
same,Potency,[2],inactive
same,"activity, negative = cell killing",[3]; [8],-7.71%
same,"activity, negative = cell killing",[3]; [9],10.7%
same,"activity, negative = cell killing",[3]; [10],12.5%
same,max response,[4],-3.75%
same,outcome,[5],inactive
c1ccc2sc(SN3CCOCC3)nc2c1,Potency,[1],inactive
same,Potency,[2],inactive
same,"activity, negative = cell killing",[3]; [8],-16.5%
same,"activity, negative = cell killing",[3]; [9],-19.8%
same,"activity, negative = cell killing",[3]; [10],-23.9%
same,Potency,[6],inactive
Nc1ccc(O)c(C(=O)O)c1,Potency,[1],inactive
same,Potency,[2],inactive
same,"activity, negative = cell killing",[3]; [8],-12.4%
same,"activity, negative = cell killing",[3]; [9],5.07%
same,"activity, negative = cell killing",[3]; [10],2.81%
same,Potency,[6],inactive
same,max response,[4],-0.0122% and -1.86%
same,outcome,[5],inactive
S=c1[nH]c2ccccc2s1,Potency,[1],inactive
same,Potency,[2],inactive
same,"activity, negative = cell killing",[3]; [8],-16.2%
same,"activity, negative = cell killing",[3]; [10],-8.66%
same,Potency,[3]; tumour line A,39.8 µM (active)
same,max response,[4],4.63% and 1.9%
same,outcome,[5],inactive
CCCCCCOc1ccccc1C(N)=O,Potency,[1],inactive
same,Potency,[2],inactive
same,"activity, negative = cell killing",[3]; [10],-6.65%
same,Potency,[3]; tumour line A,14.1 µM (active)
same,Potency,[6],14.1 µM (active)
CO[C@@]1(NC(=O)Cc2cccs2)C(=O)N2C(C(=O)O)=C(COC(N)=O)CS[C@@H]21,Potency,[1],inactive
same,Potency,[2],inactive
same,"activity, negative = cell killing",[3]; [8],3.39% and 0.545%
same,"activity, negative = cell killing",[3]; [9],-2.17% and -11.4%
same,"activity, negative = cell killing",[3]; [10],-9.41% and -2.11%
same,Potency,[6],inactive
CC(=O)SCC(CC(=O)c1ccc(C)cc1)C(=O)O (centres undefined),Potency,[1],inactive
same,Potency,[2],inactive
same,"activity, negative = cell killing",[3]; [8],-14.9%
same,"activity, negative = cell killing",[3]; [9],-21.8%
same,"activity, negative = cell killing",[3]; [10],1.92%
same,Potency,[6],inactive
Nc1ccc([N+](=O)[O-])cc1O,Potency,[1],inactive
same,Potency,[2],inactive
same,max response,[4],-5.85% and -4.85%
same,outcome,[5],inactive
COC(=O)c1nc(Cl)c(Cl)nc1N,Potency,[1],12.6 µM (active)
same,Potency,[2],3.16 µM (active)
same,Potency,[7]; HiBiT,2.22 µM (active)
same,Potency,[7]; Viability,11.1 µM (active)
CN(C)CCn1nnnc1SCC1=C(C(=O)O)N2C(=O)[C@@H](NC(=O)Cc3csc(N)n3)[C@H]2SC1,Potency,[1],inactive
same,Potency,[2],inactive
same,"activity, negative = cell killing",[3]; [11],7.42%
same,"activity, negative = cell killing",[3]; [12],-1.03%
same,"activity, negative = cell killing",[3]; [13],-12.5%
same,Potency,[6],inactive
CC(N)C(=O)OC(C)(C)Cc1ccc(Cl)cc1 (centres undefined),Potency,[1],inactive
same,Potency,[2],inactive
same,"activity, negative = cell killing",[3]; [8],-21.1%
same,"activity, negative = cell killing",[3]; [9],-21.2%
same,Potency,[3]; tumour line A,20 µM (active)
same,Potency,[6],inactive
CN(C)c1ccc(N=NS(=O)(=O)O)cc1,Potency,[1],inactive
same,"activity, negative = cell killing",[3]; [14],-16.9%
same,outcome,[5],inactive
CCOc1ccc2nc(S(N)(=O)=O)sc2c1,Potency,[1],inactive
same,Potency,[2],inactive
same,"activity, negative = cell killing",[3]; [8],-0.995%
same,"activity, negative = cell killing",[3]; [9],-17.7%
same,"activity, negative = cell killing",[3]; [10],1.48%
same,Potency,[6],inactive
CN1CC(=O)N/C1=N/C(=O)Nc1cccc(Cl)c1,Potency,[1],inactive
same,Potency,[2],inactive
same,"activity, negative = cell killing",[3]; [8],-4.72% and 3.17%
same,"activity, negative = cell killing",[3]; [9],-5.4% and -21.8%
same,"activity, negative = cell killing",[3]; [10],-23.8% and 2.92%
same,Potency,[6],inactive
CC(=O)O[C@H]1C[C@@]2(C)[C@@H](C[C@@H](O)[C@H]3[C@@]4(C)CC[C@@H](O)[C@@H](C)[C@@H]4CC[C@@]32C)/C1=C(\CCC=C(C)C)C(=O)O,Potency,[1],inactive
same,Potency,[2],inactive
same,"activity, negative = cell killing",[3]; [8],-17.2%
same,"activity, negative = cell killing",[3]; [9],1.56%
same,"activity, negative = cell killing",[3]; [10],-26.3%
same,Potency,[6],inactive
C/C(=N\O)c1ccc(OCC(=O)N2CCCCC2)cc1,Potency,[2],inactive
O=C(O)/C=C\C(=O)O,Potency,[1],inactive
same,Potency,[2],inactive
same,max response,[4],4.35%
same,outcome,[5],inactive
